# Experimental data as given in PubChem BioAssay AID624305 (National Center for Advancing Translational Sciences (NCATS), 2012).
# Records with an inconclusive call do not appear. Active and inactive are the calls of the source. Calls follow the shape of the dose curve; as a rule, active = well fitted activation curve with a large enough effect; inconclusive = small, poorly fitted or top-dose-only effect; inactive = no such curve, though single readings can be large or run the other way.
# Assay: qHTS assay for re-activators of p53 using a Luc reporter: Hit Validation; also: nearly all actives have a fitted effect of over 75% in size; as to activation: 0% is about no effect
# Conditions: p53-responsive luciferase reporter cells, luminescence, H1299 line expressing heat-sensitive Ala138Val p53; series mostly up to 46.1 µM; activation: at the top concentration
# Method in brief: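 Hit confirmation with a 1:5 dilution series, at 37 deg C for 24 hrs, in H1299 cells co-expressing temperature-sensitive p53-A138V and p53-responsive luciferase. Nocodazole served as control; luminescence read after 10 min with detection reagent.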
# Potency is read from the fitted curve at half-maximal effect.
SMILES,activation,Potency
O=C(Cc1ccccc1)NCc1ccc(F)cc1,34.4% (inactive),
CCOP(=O)(OCC)C(NC(=O)Nc1ccccc1)C(N)=O (stereo not drawn),-4.69% (inactive),
COc1ccc(C2=NN(C(C#N)c3ccc(OC)cc3)C(c3ccccc3)C2)cc1 (stereo not drawn),,14.6 µM (active)
COCCCN=C(c1ccco1)n1c(=S)nc(-c2ccco2)n(CCCOC)c1=S,39.6% (inactive),
COc1cccc(/C=N/NC(=O)CCc2n[nH]c(=O)[nH]c2=O)c1O,5.21% (inactive),
NC(=NCc1ccccc1)c1cccc([N+](=O)[O-])c1,23.4% (inactive),
CCn1c(=O)c2ccccc2n(Cc2ccccc2C)c1=O,-7.29% (inactive),
COc1cc(NC(=O)CN2CCCCC2)c(C)cc1[N+](=O)[O-],9.16% [at 9.22 µM] (inactive),
O=C(c1cnn(-c2ccccc2)c1)c1ccccc1O,,1.46 µM (active)
O=C(N/N=C\c1cccc(Cl)c1)c1n[nH]c2c1CCCC2,,4.11 µM (active)
O=C(NCc1ccco1)c1noc2c1CCCC2,56.8% (inactive),
Cc1nc2cc(-c3ccccc3)nn2c(N)c1-c1ccccc1,,0.411 µM (active)
Brc1ccc(-c2nc3ccccc3s2)s1,,3.26 µM (active)
COc1ccccc1NC(CC(=O)c1ccccc1)C(=O)OCC(=O)c1ccc(F)cc1 (stereo not drawn),,0.231 µM (active)
N#CC1(c2ccc(NC(=O)c3ccccc3F)cc2)CCCC1,,1.64 µM (active)
CCOc1ccc(NS(=O)(=O)c2ccc(C(=O)NC3CCN(Cc4ccccc4)CC3)cc2)cc1,-2.08% (inactive),
O=C(Nc1ccc(NC(=O)C2CCCCC2)cn1)c1ccco1,,2.59 µM (active)
O=C(COC(=O)c1cc2ccccc2oc1=O)Nc1cccc(S(=O)(=O)N2CCCCCC2)c1,37.5% (inactive),
CCCCC(=O)N1CCCC(C)C1 (stereo not drawn),-10.4% (inactive),

SMILES,activation,Potency
COc1ccccc1NC(CC(=O)c1ccccc1)C(=O)OCC(=O)c1ccc(C)c(C)c1 (stereo not drawn),,0.291 µM (active)
c1ccc(-n2ncc3c(N4CCCCC4)ncnc32)cc1,,1.16 µM (active)
C1=C(CCNc2ncnc3nc[nH]c23)CCCC1,,1.64 µM (active)
Cc1occc1C(=O)NN=C1C2CC3CC(C2)CC1C3,40.1% (inactive),
Cc1cc(/C=C2/C(=O)NN(c3ccccc3)C2=O)c(C)n1-c1cccc(O)c1,,10.3 µM (active)
Oc1[nH]c2ccccc2c1C=Nc1ccc2c(c1)OCCO2,,0.326 µM (active)
Cc1ccsc1/C=N/Nc1nc2ccccc2[nH]1,,1.3 µM (active)
Clc1ccc(-c2nnc(N3CCCC3)nn2)cc1,,0.731 µM (active)
CN1CC(C(=O)Nc2ccc(F)c(Cl)c2)CC1=O (stereo not drawn),-4.69% (inactive),
COc1ccc(-n2cc(-c3ccccc3)[nH]c2=S)cc1,,11.6 µM (active)
Cc1nc(NC(=O)c2csc3ccccc23)sc1C,,0.82 µM (active)
O=C(NNC(=O)c1cc(-c2ccccc2)nn1-c1ccccc1)c1ccccc1,1.05% [at 9.22 µM] (inactive),
CCOc1ccc(N/C=C/C(=O)c2ccccc2)c([N+](=O)[O-])c1,,0.461 µM (active)
CCOC(=O)c1[nH]nc(C(=O)c2ccc(Br)cc2)c1O,-94.3% (inactive),
O=S(=O)(N/N=C/c1ccccc1OCc1ccc(Cl)cc1)c1ccccc1,-58.3% (inactive),
O=C(CSc1ccccc1)Nc1ccc(-c2nc3ccccc3[nH]2)cc1,76.6% (inactive),
Cc1ccc(S(=O)(=O)NCCOc2nc(N(C)C)nc(N3CCOCC3)n2)cc1,-7.81% (inactive),
CCSc1nnc(SCC(=O)NC2CCCCC2)s1,-8.33% (inactive),
CCN(CC)C(=O)CSC(=Nc1ccccc1F)NC#N,,14.6 µM (active)
